Results filed as inconclusive are left out. A number with no mark means an inactive call. Calls of active or inactive are those of the source. Calls come from the whole dose curve; as a rule, active = well fitted activation curve with a large enough effect in the signal ratio in the repeat runs (not every such curve was filed as active); inconclusive = weak or mixed curves, or effect the other way; inactive = flat fitted curve, though single readings scatter; the % refers to the signal ratio.
% is set by controls: 0 for no effect and ±100 for the full control effect.

Bile acid receptor (Homo sapiens), sequence (Q96RI1 whole entry, looked up): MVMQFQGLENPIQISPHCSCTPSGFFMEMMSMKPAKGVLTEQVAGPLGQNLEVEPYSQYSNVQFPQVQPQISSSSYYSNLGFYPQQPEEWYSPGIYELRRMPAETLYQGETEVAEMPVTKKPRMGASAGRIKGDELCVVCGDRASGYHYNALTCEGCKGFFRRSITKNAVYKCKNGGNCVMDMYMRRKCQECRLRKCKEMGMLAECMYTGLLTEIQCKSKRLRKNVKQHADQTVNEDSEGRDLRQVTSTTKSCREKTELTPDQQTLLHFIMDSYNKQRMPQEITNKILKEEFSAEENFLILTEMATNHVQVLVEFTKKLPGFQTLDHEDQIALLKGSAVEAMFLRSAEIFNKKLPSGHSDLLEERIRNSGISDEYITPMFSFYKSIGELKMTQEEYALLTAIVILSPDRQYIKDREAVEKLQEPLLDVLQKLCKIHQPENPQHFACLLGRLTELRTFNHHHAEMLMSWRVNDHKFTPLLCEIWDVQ

The assay addresses Bile acid receptor (Homo sapiens) (UniProt Q96RI1). The experiment in a line: qHTS assay to identify small molecule agonists of the farnesoid-X-receptor (FXR) signaling pathway (AID 743220). As to conditions: HEK293T FXR-UAS-bla, beta-lactamase FRET ratio, 16 h; series mostly up to 62.6 µM; activation: at the top concentration. From the text: National Center for Advancing Translational Sciences [NCATS]
NIH Chemical Genomics Center [NCGC]
U.S. Environmental Protection Agency [EPA]
National Institutes of Environmental Health Sciences [NIEHS]
National Toxicology Program [NTP]
U.S. Food and Drug Administration [FDA]
The farnesoid-X-receptor (FXR), a nuclear hormone receptor, is highly expressed in liver, intestine, kidney and adrenal cortex. Natural ligands of FXR are the bile acids (Cholic acid, Chenodeoxy cholic acid etc). FXR is an important regulator of diverse metabolic pathways, including the bile acid homeostasis, lipid and glucose metabolisms. FXR regulates the expression of target genes by binding either as a monomer or as a heterodimer with the retinoid X receptor (RXR). Numerous studies have reported that FXR exerts protective function during cholestasis, diabetes, liver regeneration, and cancer. To identify compounds that activate FXR signaling, GeneBLAzer FXR-UAS-bla HEK 293T cell line (Invitrogen, Carlsbad, CA) containing a beta-lactamase reporter gene under the control of a UAS response element was used to screen the Tox21 10K compound library.
Tox21 Assay Protocol Summary:
FXR-bla cells were dispensed at 5000 cells/5uL/well in 1536-well black wall/clear bottom plates using a Multidrop Combi (Thermo Fisher Scientific, Waltham, MA) dispenser. After the assay plates were incubated at 37C and 5% CO2 for 5 h, 23 nL of compounds dissolved in DMSO, positive controls or DMSO only was transferred to the assay plate by a Pintool station (Kalypsys, San Diego, CA). The assay plates were incubated at 37C for 16 h. After 1 uL of LiveBLAzerTM B/G FRET substrate was added using a Bioraptr Flying Reagent Dispenser (FRD) workstation (Beckman Coulter, Indianapolis, IN), the plates were incubated at room temperature for 2 h, and fluorescence intensity was measured by an Envision plate reader (PerkinElmer, Shelton, CT).
Take `CC(C)CC(C)O` (stereo not given): the outcome was inactive.
On to `Nc1ccc(Cl)c(N)c1`, for which the outcome was inactive.
Take `O=S(=O)(O)c1ccccc1`: the outcome was inactive.
In the case of `CCCCC(C=O)CC` (stereo not given), the outcome was inactive.
Consider `CCCCCCCCCCCC(=O)OC`, for which the outcome was inactive.
For the compound `CCO[Si](CCC#N)(OCC)OCC`, the result was inactive.
Same read-out and setting: with `CC(=O)OC1CC(C)OC(C)O1` (stereo not given) the entry was “inactive”.
On the same count and under the same terms, next, `CNC(=O)Oc1ccc2c(c1)[C@]1(C)CCN(C)[C@@H]1N2C`: “inactive”.
The same measure, in the same setting: with `Clc1ccccn1` the entry was “inactive”; with `c1ccc(Oc2ccccc2)cc1`, “inactive”; with `OCc1cccc(Oc2ccccc2)c1`, “inactive”.
For the compound `CCOC(=O)n1ccn(C)c1=S`, the result was inactive.
Still for that read-out and setting: next, `CCOCCOCCOCCO`: “inactive”; `O=C(O)c1ccc(S(=O)(=O)N(Cl)Cl)cc1`: “inactive”; `CC(C)=CCl`: “inactive”.
As to `CCNc1ccccc1`, the outcome was inactive.
As for `CCCCCCCCCCO`, the outcome was inactive.
Same read-out and setting: with `CN(C)c1ccc(Cc2ccc(N(C)C)cc2)cc1` the entry was “inactive”.
Turning to `CCO[Si](CCCN)(OCC)OCC`, the “activation” value was 1.85%.
`c1ccc2c(c1)Cc1ccccc1-2`: the result was inactive.
As for `O=[N+]([O-])c1ccc2nc[nH]c2c1`, the outcome was inactive.
Turning to `O=C1c2ccccc2CCc2ccccc21`, the outcome was inactive.
Same read-out and setting: next, `COc1ccc(N)c(C)c1`: “inactive”; `O=C1C(c2[nH]c3ccccc3c2O)=Nc2ccccc21`: “inactive”.
Still for that read-out and setting: with `CC(=O)CC(C)(C)O` the entry was “inactive”; with `C=CCc1ccc(OC)c(OC)c1`, “inactive”; with `CC(C)OC(=O)COc1ccc(Cl)cc1Cl`, “inactive”.
As for `CC(C)CCCCCCCOC(=O)CCCCC(=O)OCCCCCCCC(C)C`, the result was inactive.
On the same count and under the same terms, next, `CC(C)CC(=O)CC(C)CC(C)C` (stereo not given): “inactive”.
The same measure, in the same setting: with `CC(C)(C#N)c1cc(Cn2cncn2)cc(C(C)(C)C#N)c1` the entry was “inactive”; with `CC(C)(Oc1ccc(CCNC(=O)c2ccc(Cl)cc2)cc1)C(=O)O`, “inactive”.
The same measure, in the same setting: with `CC(C)(C)c1cc(Cc2cc(C(C)(C)C)c(O)c(C(C)(C)C)c2)cc(C(C)(C)C)c1O` the entry was “inactive”.
Turning to `CC(C)c1cccc(C(C)C)c1`, the outcome was inactive.
As to `C[Si]1(C)O[Si](C)(C)O[Si](C)(C)O[Si](C)(C)O1`, the result was inactive.
Consider `N#Cc1ccccc1`, for which the outcome was inactive.
Same read-out and setting: next, `CC(C)OP(=O)(CP(=O)(OC(C)C)OC(C)C)OC(C)C`: “inactive”; `O=S(=O)(O)c1ccc(N=Nc2c(O)ccc3cc(S(=O)(=O)O)ccc23)cc1`: “inactive”.
Take `COC(=O)CCCC(=O)OC`: the outcome was inactive.
On the same count and under the same terms, next, `O=C(O)Cn1c(=O)n(Cc2ccc(Br)cc2F)c(=O)c2ccc(Cl)cc21`: “inactive”; `COc1ccc(CCC(C)=O)cc1`: “inactive”.

These data come from PubChem BioAssay (Tox21).
